Screen size: about 69,000 compounds; about 8,600 (12%) showed an effect of 50% or more. This is one part of a sample in which strong results are shown more often than they occur.
System: Plasmodium berghei
Assay: Screen against P. berghei liver stage (PbLuc), transformed with Luciferase, at 10uM
Assay type: functional, HepG2
Conditions: tested at 10 uM

Compound	INHIBITION [%]
CC(=O)c1c(F)cccc1N1CCC(C(N)=O)CC1	-13.1
COCCN1CCC2(COCCN(C(=O)Cc3cccs3)C2)C1 (stereo unspecified)	-58.7
COCC(=O)N1CCC2(CCCN(Cc3cnn(C)c3)C2)C1 (stereo unspecified)	47.4
c1cnc(N2CCO[C@H]3[C@H](OCC4CC4)CC[C@@H]32)nc1	21.6
COC(=O)c1sc(C(F)(F)F)cc1OC	43.2
O=S(=O)(NCC1COCCO1)c1ccc(C2CCCCC2)cc1 (stereo unspecified)	74.5
Cc1ccsc1C(=O)Nc1ccc(N2CCC(O)CC2)c(C#N)c1	96.1
CC(C(=O)NCc1ccc(N2CCNC(=O)C2)cc1)n1cncn1 (stereo unspecified)	27.1
Cc1cccc(CN2Cc3[nH]nc(COc4cccnc4)c3C2)n1	34.9
CCS(=O)(=O)N1CCN(C(C)c2ncc(-c3ccccc3)o2)CC1 (stereo unspecified)	12.9
O=C1NCCCCC1NC(=O)N1CCCc2ccccc21 (stereo unspecified)	34.2
CCOC(=O)CNC(=O)NCc1cccn1Cc1ccccc1F	56.5
O=C1CN(Cc2cnc3c(-c4ccccc4)cnn3c2)CCCN1	75.1
CCOCCNS(=O)(=O)c1cc(C)c2nc(O)cc(C)c2c1	16.3
COc1cccc(S(=O)(=O)NC2CNC(=O)C2)c1 (stereo unspecified)	-12.2
O=S(=O)(c1c(N2CCCCC2)ccc2nonc12)N1CCCCC1	8.41
CCOc1ncccc1C(=O)N1CCCC1c1c(C)nn(C)c1Cl (stereo unspecified)	-19.9
CS(=O)(=O)N1CCC2(CC1)COC(COc1cccnc1)C2 (stereo unspecified)	-52.3
COc1ccc(CCN2C(=O)O[C@@H]3CN(C4CCOCC4)C[C@@H]32)cc1	-5.12
O=C1NCCN2CCN(C(=O)NCCc3ccccc3)CC12 (stereo unspecified)	61.1
Cn1ncc(CN2CCc3onc(-c4cccc(F)c4)c3C2)c1C1CC1	41.5

Compound	INHIBITION [%]
Cc1nc(C(C)(C)C)sc1C(=O)NCCNc1ncccn1	10
O=C(CCOc1ccccc1F)N1CCOCC1	48.2
CS(=O)(=O)NCC1CCCN(Cc2ccc(F)c3cccnc23)C1 (stereo unspecified)	18.5
O=C(NCc1cc2ccccc2[nH]1)C1CCCN(C(=O)N2CCCC2)C1 (stereo unspecified)	3.87
Cc1cnn(CC2CCCN2Cc2noc(C)n2)c1 (stereo unspecified)	9.14
COc1cccc(CN2CCCC2c2cncc(Nc3nncs3)n2)c1 (stereo unspecified)	-29.9
COCCC(=O)N(C)CCC1=CCN(C)CC1	-6.274
CC(C)(C)c1cnc(CN2CCCCC2Cn2cccn2)o1 (stereo unspecified)	14.4
CN(Cc1ccc(C#N)cc1)Cc1noc(C(C)(C)C)n1	53.5
CC(C)c1noc(CN(Cc2cccs2)C2CC2)n1	41.8
Cc1cccc(NC(=O)Cc2cnc3n(C)c(=O)[nH]c(=O)n23)c1	27.5
Cc1nnc(N2CCN(C(=O)NC3CC3)CC2)c(C(N)=O)c1C	56.5
CCCc1nnc2sc(C3CCN(CCOC)CC3)nn12	31.2
COc1ncccc1C(=O)N1CCC(Nc2ccc(C)nn2)CC1	33.7
NC(=O)C(Cc1ccccc1)NS(=O)(=O)Cc1ccccc1Cl (stereo unspecified)	9.75
CCc1nc(N)sc1C(=O)N1CCCC(COc2cccc(C)c2)C1 (stereo unspecified)	-24.8
Cc1ccc2c(c1)CN(C(=O)C1CCCCC1)C(CN(C)C)CO2 (stereo unspecified)	60.3
Cn1ccnc1-c1ccc(NC[C@H]2CCc3ccccc3O2)nn1	60
CC(C)C(NC(=O)c1ccc(=O)[nH]c1)c1nnc2n1CCNCC2 (stereo unspecified)	12.6
COCc1ncc(CN2CCC(Oc3ccccc3C)CC2)cn1	26.8
